# Source: PubChem
# An excerpt weighted towards active compounds, which were near 3.9% of everything screened.
# 3CLpro inhibitor – SARS-CoV 3CLpro protease inhibitors, primary screen, biochemical, quenched FRET; recombinant SARS-CoV 3CLpro, quenched FRET peptide cleavage; inhibition, % at 6 µM; 290,000 compounds, 0.14% hits; AID 1706, 2009; in the data active = inhibition above about 12%
# Mtb FBA inh – Mtb FBA enzyme inhibitors, primary screen, biochemical, fluorescence, strain H37Rv; purified M. tuberculosis FBA, fluorescence read-out; inhibition, % at 1 µM; 360,000 compounds, 2.3% hits; AID 588726, 2011;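 also: 0% = vehicle and 100% = reference inhibitor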
# Target sequence (P9WQA3 whole entry, looked up): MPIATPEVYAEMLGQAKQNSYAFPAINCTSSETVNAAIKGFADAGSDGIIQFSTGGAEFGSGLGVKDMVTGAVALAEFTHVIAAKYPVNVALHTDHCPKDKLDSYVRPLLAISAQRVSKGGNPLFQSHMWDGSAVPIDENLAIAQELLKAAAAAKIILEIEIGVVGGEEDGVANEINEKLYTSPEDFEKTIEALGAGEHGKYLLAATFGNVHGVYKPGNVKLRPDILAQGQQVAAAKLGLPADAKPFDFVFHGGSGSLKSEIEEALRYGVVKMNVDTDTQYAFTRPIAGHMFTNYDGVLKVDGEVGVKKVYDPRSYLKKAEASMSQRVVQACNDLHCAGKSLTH
# Vc quorum ag – inducers of Vibrio cholerae quorum light production without autoinducers, primary screen, BH1578 luxS cqsA deficient, single point. activation, % at 18.7 µM. AID 588436, 2011. 350,000 compounds, 0.16% hits. V. cholerae BH1578 lux reporter, luminescence, 6 h; in the data active = activation mostly above about 9.7%, no sharp cut-off
# PrPC surface inh – inhibitors of human cell surface prion protein PrPC, primary screen, cell-based, TR-FRET | Major prion protein (Homo sapiens), P04156 | TR-FRET read-out | inhibition, % at 13.8 µM | 370,000 compounds, 0.43% hits | AID 720596, 2013; in the data active = inhibition above about 24%; also: 0% = median of the test wells and 100% = reference compound wells
# GDH-TPI counter-1 – GDH-TPI coupling enzyme inhibitors, primary screen, artefact control for M. tuberculosis FBA inhibitor project, biochemical, absorbance, full deck; GDH-TPI coupled enzyme counterscreen, NADH absorbance; inhibition, % at 4.8 µM; 360,000 compounds, 1.2% hits; AID 588335, 2011; in the data active = inhibition above about 30%;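 also: 0% = DMSO wells and 100% = wells lacking the enzyme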
# Mtb FBA inh conf – M. tuberculosis aldolase blockers, biochemical, fluorescence, strain H37Rv, confirmation; 5,600 compounds, 78% hits; shares compounds with Mtb FBA inh; purified M. tuberculosis FBA, fluorescence read-out; inhibition, % at 1 µM;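 also: 0% = vehicle wells and 100% = reference inhibitor wells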
# GDH-TPI counter-2 – GDH-TPI coupling enzyme inhibitors, artefact control for M. tuberculosis FBA inhibitor project, biochemical, fluorescence, high throughput. inhibition, % at 1 µM. GDH-TPI coupled enzyme counterscreen. AID 652141, 2013. shares compounds with Mtb FBA inh. 5,600 compounds, 81% hits; in the data active = inhibition above about 10%
# GDH-TPI dose – GDH-TPI coupling enzyme inhibitors, dose response, artefact control for M. tuberculosis FBA inhibitor project, biochemical, fluorescence, IC50. GDH-TPI coupled enzyme assay, artifact counterscreen. shares compounds with Mtb FBA inh. 170 compounds, 79% hits. IC50, µM; call rule not given here
# Starred values were filed as active, the others as inactive; i = inactive; / = no result given; + = active, no number. Rule as the data show it, unless noted: active = inhibition above about 27%; inactive = the rest.
SMILES,3CLpro inhibitor,Mtb FBA inh,Vc quorum ag,PrPC surface inh,GDH-TPI counter-1,Mtb FBA inh conf,GDH-TPI counter-2,others
C=CCNc1nc(NCc2ccccc2)c(C#N)c2c1CN(C)CC2,-8,71*,/,-22,14,58*,52*,
N#Cc1nc(-c2cccs2)oc1N1CCN(Cc2ccccc2)CC1,-7,51*,i,-2,27,12,6,GDH-TPI dose=1.8*
CCCS(=O)(=O)NC(=O)C1(C)CCCN(C(=O)c2cc(OC)ccc2Br)C1 (stereo unspecified),/,0,i,/,7,/,/,
CCCn1c(=O)c(C(=O)NNC(=O)c2ccccc2Cl)c(O)c2ccccc21,7,1,i,-1,6,/,/,
Cc1cc(Cl)ccc1-c1nc(NCc2ccccc2)nc2ccsc12,/,14,-1,6,3,/,/,
CCCn1c(=O)[nH]c(=O)c2c1nc(-c1cc([N+](=O)[O-])ccc1Cl)n2CCOC,-2,-2,i,-15,-12,/,/,
S=c1[nH]c(-c2ccccc2)cn1/N=C/c1ccc(Br)cc1,0,33*,0,2,1,170*,126*,
CC(=O)N1CCC2(CC1)CC(=O)c1cc(OCC(=O)NCc3ccco3)ccc1O2,4,35*,i,-1,13,121*,80*,
Nc1ncccc1C(=O)OCC(=O)NC1CCCCCC1,/,33*,2,-3,11,56*,43*,
CCn1c(CCc2ccccc2)nc2ccccc21,-3,-1,1,4,-6,/,/,
CCOC(=O)CCc1c(C)c2ccc(OC(C)C(=O)OCC)c(C)c2oc1=O (stereo unspecified),5,51*,-1,11,21,55*,44*,
Cc1ccc(NC(=O)c2cc(-c3cc(Cl)ccc3C)n[nH]2)cc1NS(C)(=O)=O,/,-3,0,9,-1,/,/,
O=C(OCc1ccc(Br)cc1F)c1cc2ccccc2oc1=O,6,67*,0,3,10,191*,153*,
COc1ccc(CN2C(=O)Cc3c2nc(N)c2c(N)nc(N4CCOCC4)c(C#N)c32)cc1,-1,41*,-7,1,6,+,+,
COc1ccc(C(=O)NCc2ccc3c(c2)OCO3)cc1,0,2,i,-3,-2,/,/,
COc1ccc(OC)c(NC(=O)CSc2ccccc2)c1,1,3,/,7,-1,/,/,
Cc1c(Cc2ccccc2)c(=O)oc2cc(OCC(=O)NCC3CCC(C(=O)O)CC3)ccc12 (stereo unspecified),2,104*,-1,3,34*,4,-4,
Fc1cccc(Cc2c(-c3ccco3)nc3c4ccccc4ccn23)c1,/,27*,/,-6,/,68*,46*,
Cc1cccn2c(=O)c3cc(C(=O)NC4CCCC4)c(=N)n(CCc4ccccc4)c3nc12,1,63*,0,-11,5,119*,78*,
COC(=O)C1=C(C)N(Cc2cccc(C(F)(F)F)c2)C(=NCc2cc(OC)c(OC)c(OC)c2)NC1c1ccccc1C(F)(F)F (stereo unspecified),/,/,/,7,/,/,/,
CCOC(=O)c1c(NC(=O)CN2CCCCC2)sc(CN(C)C)c1-c1ccccc1,2,5,0,0,-1,/,/,
O=C(COC(=O)/C=C/c1ccco1)NCc1ccccc1,-4,0,1,5,-4,/,/,
CCOC(=O)Cn1c2ccccc2n2nc(CCC(=O)O)c(=O)nc12,2,58*,0,-2,2,-2,-3,
C=C1CC(C(=O)N/N=C/c2ccccc2)C1,1,-8,0,4,10,/,/,
CCOC(=O)CN(c1ccccn1)S(=O)(=O)c1ccccc1,-2,35*,3,-1,8,-2,-5,
SMILES,3CLpro inhibitor,Mtb FBA inh,Vc quorum ag,PrPC surface inh,GDH-TPI counter-1,Mtb FBA inh conf,GDH-TPI counter-2,others
O=C(O)COCC(=O)N1CCN(c2cc(C(F)(F)F)nc3ccccc23)CC1,-1,-3,0,4,10,/,/,
S=c1[nH]nc(-c2ccccc2)n1/N=C/c1ccc(-c2ccccc2Cl)o1,3,-5,0,-5,28,/,/,
COC(=O)Cc1ccc(NC(=S)N2CCN(CCO)CC2)cc1,/,3,0,5,13,/,/,
O=C(CC1CCCC1)Nc1ccc(Cl)c(S(=O)(=O)N2CCOCC2)c1,/,0,i,3,8,/,/,
COC1OC(CO)C(O)C(O)C1O (stereo unspecified),1,33*,0,-5,2,55*,45*,
CCOP(=O)(c1ccccc1)c1nc(-c2ccc(F)cc2)oc1N1CCCCC1 (stereo unspecified),5,-3,1,-2,9,/,/,
C/C=C(\C)C(=O)OC(C)(C)[C@@H]1Cc2cc3ccc(=O)oc3cc2O1,/,93*,i,-4,10,157*,114*,
Cc1ccc(CN2CCN(Cc3ccccc3C(F)(F)F)CC2)cc1,4,4,i,1,-2,/,/,
COc1ccccc1N1CCN(C2CCCN(C(=O)CN3CCCC3=O)C2)CC1 (stereo unspecified),-3,0,0,-3,-1,/,/,
COc1ccc(N/N=C(/C#N)S(=O)(=O)C(C)(C)C)cc1,6,4,-1,-5,18,/,/,
CCCC(C(=O)Nc1ccc2c(C)cc(=O)oc2c1)c1ccccc1 (stereo unspecified),-1,28*,0,6,11,11,4,GDH-TPI dose=2.8*
CN(C)c1ccc(-c2ccnc3c2CC(C)(C(=O)NCc2ccco2)O3)cc1 (stereo unspecified),/,31*,1,8,14,73*,52*,
CCc1ccc(C2NC(C(=O)O)CS2)cc1 (stereo unspecified),0,/,/,/,/,/,/,
COc1cc(OC)cc(-c2c(-c3cccs3)c3cc(-c4cccc5[nH]ccc45)ccc3n2C)c1,/,47*,i,-3,21,112*,79*,
CCC(C)NC(=O)c1cc2c(=O)[nH]c3ccc(C)cc3c2s1 (stereo unspecified),1,70*,i,0,24,89*,65*,
CNC(=S)N/N=C/c1ccc(N(C)C)cc1,7,42*,0,-6,40*,+,+,
CC(C)N1CC2(CC(c3ccccc3C(F)(F)F)=NO2)CN1C(=O)c1ccc(C(C)(C)C)cc1 (stereo unspecified),/,-2,0,-4,5,/,/,
N#Cc1nc(-c2ccccc2)oc1N1CCN(C(=O)c2ccco2)CC1,-5,68*,i,3,19,41*,32*,
